Assay outcomes: PubChem BioAssay, National Center for Advancing Translational Sciences (NCATS)
KinaseGlo FLuc – Counterscreen for Luciferase (Kinase-Glo TM) Inhibition; Luciferin 4-monooxygenase (Photuris pensylvanica), Q27757; Kinase-Glo luciferase, ATP luminescence, 8 min; Potency, µM (titrated, usually from 38.3 µM), most hits filed as inhibitors; 200,000 compounds, 0.28% hits; also: nearly all actives have a fitted effect of over 60% in size
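Light output from Kinase-Glo luciferase with luciferin and 10 uM ATP in 50 mM imidazole pH 7.2, KCl, MgCl2, Tween 20, BSA; compound pin-delivered, 8-min ambient incubation, then luminescence read.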
RORg inh – qHTS for inhibitors of ROR gamma transcriptional activity; Nuclear receptor ROR-gamma (Mus musculus), P51450; Drosophila S2 Gal4-RORgamma UAS-luciferase reporter, 20 h; Potency, µM (series often up to 53.6 µM), most hits filed as inhibitors; 310,000 compounds, 5.4% hits; AID 2551, 2010; also: nearly all actives have a fitted effect of over 60% in size
Target sequence (P51450 whole entry, looked up, the tested form may be a part): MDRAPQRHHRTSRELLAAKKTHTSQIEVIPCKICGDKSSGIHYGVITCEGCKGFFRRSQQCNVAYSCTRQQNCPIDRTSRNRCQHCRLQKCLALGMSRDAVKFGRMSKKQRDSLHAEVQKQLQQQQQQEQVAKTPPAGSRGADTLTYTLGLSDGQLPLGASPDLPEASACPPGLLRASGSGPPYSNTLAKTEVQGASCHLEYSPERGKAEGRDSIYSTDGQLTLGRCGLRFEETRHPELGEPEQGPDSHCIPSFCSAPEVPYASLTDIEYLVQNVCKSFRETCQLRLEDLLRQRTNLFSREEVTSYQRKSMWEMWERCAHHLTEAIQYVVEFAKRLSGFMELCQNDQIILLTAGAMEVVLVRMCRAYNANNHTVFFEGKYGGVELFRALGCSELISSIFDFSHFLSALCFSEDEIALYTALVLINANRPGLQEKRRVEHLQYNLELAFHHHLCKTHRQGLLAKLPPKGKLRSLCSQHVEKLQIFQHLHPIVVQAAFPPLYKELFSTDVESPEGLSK
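Compounds are pin-transferred onto Drosophila Schneider cells expressing a copper-inducible Gal4–ROR gamma transactivation domain fusion. After 1 hr, copper sulfate is added to 700 uM final; luciferase is read 20 hr later.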
Gal4-VP16 FLuc – VP16 counterscreen qHTS for inhibitors of ROR gamma transcriptional activity. 310,000 compounds, 3.5% hits. Potency, µM (titrated, usually from 53.6 µM), hits mostly inhibitors. Drosophila S2 Gal4-VP16 UAS-luciferase, luminescence, 20 h;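 also: Gal4-VP16 expression switched on by copper sulfate through the metallothionein promoter; nearly all actives have a fitted effect of over 50% in size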
Hits are given with their value; [ ] = another dose, or the depositor's remark. Compounds with a hit are over-represented: about 6.4% of the library has one in this group of screens. Calls follow the shape of the dose curve; as a rule, active = well fitted curve in the direction sought with a large enough effect; inconclusive = small, poorly fitted or top-dose-only effect, or another doubt; inactive = no such curve, though single readings can be large; an effect the other way counts as inactive or inconclusive.

What do the screens show for `COc1ccc(/C=C/C(=O)c2cc(O)ccc2O)cc1`?
KinaseGlo FLuc: inactive; RORg inh: inconclusive; Gal4-VP16 FLuc: inactive

Results for N#CC/C(N)=N/Nc1nc2ccccc2nc1Cc1ccccc1 ?
RORg inh: inactive; Gal4-VP16 FLuc: inactive

How did CCCCCCCCCCCCCCOc1ccc(C(=O)O)o1 do in these assays?
RORg inh: inactive; Gal4-VP16 FLuc: inactive

How did O=C(Nc1cccc(Cl)c1)Nc1sccc1-c1nc2ccccc2s1 do in these assays?
RORg inh: inconclusive; Gal4-VP16 FLuc: inactive

Results for Cc1ccc(Sc2ncccc2C(=O)NCc2cc([N+](=O)[O-])ccc2O)c(C)c1 ?
RORg inh: 5µM; Gal4-VP16 FLuc: 7.1µM

What do the screens show for `COc1cccc(/C=N\NC(=O)c2ccc(Cn3cc(Br)c([N+](=O)[O-])n3)o2)c1O`?
KinaseGlo FLuc: inactive; RORg inh: inactive; Gal4-VP16 FLuc: 0.28µM

How did COC(=O)C1=C[C@@H](C(=O)OC)C2C3=C(C(=O)[C@]2(C)NC(=O)c2ccccc2)[C@H](C)n2c(=O)n(-c4ccccc4)c(=O)n2[C@@H]3C1 (some centres not stated) do in these assays?
RORg inh: inactive; Gal4-VP16 FLuc: inactive

What do the screens show for `O=C(COc1ccc(Br)cc1CNC1CCCC1)Nc1ccccc1`?
KinaseGlo FLuc: inactive; RORg inh: inconclusive; Gal4-VP16 FLuc: inactive

How did O=C(NC(=S)Nc1ccccc1[N+](=O)[O-])c1ccccc1 do in these assays?
RORg inh: inconclusive; Gal4-VP16 FLuc: 2µM

Results for COC(=O)CC(NC(=O)c1ccc(C)cc1)c1ccc2c(c1)OCO2 (configuration not stated) ?
KinaseGlo FLuc: inactive; RORg inh: inactive; Gal4-VP16 FLuc: inactive

How did COc1ccc(-c2cc(C)nc3c(-c4ccccc4)cnn23)cc1 do in these assays?
KinaseGlo FLuc: inactive; RORg inh: inconclusive; Gal4-VP16 FLuc: inconclusive

Results for COc1ccc(-c2nnn(CC(=O)N(Cc3ccco3)C(C(=O)NCC3CCCO3)c3ccco3)n2)cc1 (configuration not stated) ?
KinaseGlo FLuc: inactive; RORg inh: inactive[10 µM]; Gal4-VP16 FLuc: inactive

What do the screens show for `COc1ccc(OC)c(-c2csc(NC(=O)c3ccc4c(c3)OCO4)n2)c1`?
KinaseGlo FLuc: inactive; RORg inh: inactive; Gal4-VP16 FLuc: inactive

How did O=C1c2ccccc2C(=O)c2c(NCc3cccnc3)cccc21 do in these assays?
KinaseGlo FLuc: inactive; RORg inh: inactive; Gal4-VP16 FLuc: 3.2µM

What do the screens show for `Cn1nc(-c2ccc(Cl)cc2)c2cc(C(=O)N3CCN(c4ccccc4)CC3)sc21`?
KinaseGlo FLuc: inactive; RORg inh: inactive; Gal4-VP16 FLuc: inactive

How did CCOC(=O)N1CCC(N(CCN(C)C)C(=S)Nc2cc(Cl)cc(Cl)c2)CC1 do in these assays?
KinaseGlo FLuc: inactive; RORg inh: 10µM; Gal4-VP16 FLuc: inconclusive

Results for O=C(NCC1CCCO1)/C(=C\c1ccccc1F)NC(=O)c1ccccc1 (configuration not stated) ?
RORg inh: inactive; Gal4-VP16 FLuc: inactive

What do the screens show for `Cc1ccc(N2CC(C(=O)Nc3nc4ccc(S(C)(=O)=O)cc4s3)CC2=O)cc1C` (configuration not stated)?
RORg inh: inactive; Gal4-VP16 FLuc: inactive

Results for Cc1nnc(Sc2nc3ccccc3o2)c2ccccc12 ?
KinaseGlo FLuc: inactive; RORg inh: inconclusive; Gal4-VP16 FLuc: inconclusive

What do the screens show for `Cc1nn(CC(=O)NNC(=S)NCC2CCCO2)c(C)c1Br` (configuration not stated)?
RORg inh: inactive; Gal4-VP16 FLuc: inactive

How did O=C(On1c(-c2ccccc2)nc2ccccc2c1=O)c1ccco1 do in these assays?
KinaseGlo FLuc: inactive; RORg inh: 11µM; Gal4-VP16 FLuc: inconclusive

How did Cc1[nH]c(C)c(S(=O)(=O)N2c3ccccc3CC2C)c1C(=O)N1CCCCC1 (configuration not stated) do in these assays?
RORg inh: inactive; Gal4-VP16 FLuc: inactive

Results for CC1(C)CC(=O)c2sc(NC(=O)c3cccs3)nc2C1 ?
KinaseGlo FLuc: inconclusive; RORg inh: 5µM; Gal4-VP16 FLuc: 5.6µM

Results for Cc1ccc(S(=O)(=O)N2C(=O)CCC2C(=O)O/N=C(\N)c2cccc([N+](=O)[O-])c2)cc1 (configuration not stated) ?
RORg inh: inactive; Gal4-VP16 FLuc: inactive

Results for FC(F)(F)c1ccc(-c2noc(-c3ccccc3)c2I)cc1 ?
KinaseGlo FLuc: inactive; RORg inh: inactive; Gal4-VP16 FLuc: inactive

Results for COc1ccc(Cl)cc1NC(=O)c1cc(C)no1 ?
RORg inh: inactive; Gal4-VP16 FLuc: inactive

How did CSc1ncc(C(C)=O)c(C)n1 do in these assays?
KinaseGlo FLuc: inactive; RORg inh: inactive; Gal4-VP16 FLuc: inactive

How did CCN(c1ccccc1)S(=O)(=O)c1ccc(C(=O)Nc2nnc(CSC)o2)cc1 do in these assays?
KinaseGlo FLuc: inactive; RORg inh: 0.35µM; Gal4-VP16 FLuc: 0.89µM

What do the screens show for `COc1ccc(NC(=S)Nc2ccccc2)c(OC)c1`?
KinaseGlo FLuc: inactive; RORg inh: 13µM; Gal4-VP16 FLuc: inconclusive

Results for Cc1c(C(C)C)c(=O)n(-c2ccc(S(=O)(=O)NCc3ccccc3)cc2)n1C ?
RORg inh: inconclusive; Gal4-VP16 FLuc: 7.94µM

How did COc1ccccc1OCC(=O)NN=C(Cc1ccccc1)Cc1ccccc1 do in these assays?
KinaseGlo FLuc: inactive; RORg inh: inactive; Gal4-VP16 FLuc: inconclusive

What do the screens show for `O=C(NCCOc1ccccc1)c1ccc2c(c1)OCO2`?
KinaseGlo FLuc: inactive; RORg inh: 5µM; Gal4-VP16 FLuc: inconclusive

How did CC(C)CC(=O)N/C(N)=N/c1nc2ccccc2o1 do in these assays?
RORg inh: 10µM; Gal4-VP16 FLuc: inactive

What do the screens show for `CCOc1ccc(NC(=O)c2sc3nc(N4CCOCC4)c4c(c3c2N)CC(C)(C)OC4)cc1`?
RORg inh: inactive; Gal4-VP16 FLuc: inactive

What do the screens show for `COc1ccc(/C=C/C(=O)Nc2ccccc2C(F)(F)F)cc1OC`?
RORg inh: inactive; Gal4-VP16 FLuc: inactive

What do the screens show for `CCN(CC)CCNC(=O)CCN1N=C(c2ccccc2)CCC1=O`?
RORg inh: inactive; Gal4-VP16 FLuc: inactive

How did Cn1c(=O)c2c(nc(NCc3ccco3)n2Cc2ccccc2Cl)n(C)c1=O do in these assays?
KinaseGlo FLuc: inactive; RORg inh: inactive; Gal4-VP16 FLuc: 4.47µM

How did O=c1c2c(-c3cccs3)csc2[nH]c(=S)n1-c1ccccc1 do in these assays?
KinaseGlo FLuc: inactive; RORg inh: 2.2µM; Gal4-VP16 FLuc: 3.5µM

Results for CCC1CC=CC2C1C(=O)N(Cc1ccccc1)C2c1ccc2ccccc2c1 (configuration not stated) ?
RORg inh: inactive; Gal4-VP16 FLuc: inconclusive
